# About 3,300 (8.5%) of roughly 39,000 compounds were called active. Shown is part of a subset that was picked to be rich in actives.
# Tested on: HepG2
# Test: cytotoxicity call (relative viability < 0.9)
# Settings: 10 µM
row,SMILES,cytotoxicity call
1,Cc1noc(C)c1NC(=O)Nc1cccc2c1O[C@@H](CN(C)S(C)(=O)=O)[C@H](C)CN([C@H](C)CO)C2=O,inactive
2,COCCNC(=O)C[C@@H]1CC[C@H]2[C@@H](COC[C@@H](O)CN2S(=O)(=O)c2ccccc2F)O1,inactive
3,C[C@@H]1CN([C@@H](C)CO)C(=O)Cc2cc(NC(=O)Nc3ccc4c(c3)OCO4)ccc2O[C@@H]1CN(C)Cc1ccc(C(=O)Nc2ccccc2N)cc1,active
4,C[C@@H]1CCCCO[C@H](CN(C)C)[C@@H](C)CN([C@H](C)CO)C(=O)c2cc(NC(=O)Nc3cccc4ccccc34)ccc2O1,inactive
5,CCCC#Cc1cnc2c(c1)C(=O)N([C@@H](C)CO)C[C@H](C)[C@H](CN(C)S(=O)(=O)c1cccc(OC)c1)O2,inactive
6,C[C@H](CO)N1C[C@H](C)[C@H](CN(C)C(=O)Nc2ccccc2)OCCCC[C@H](C)Oc2ccc(NC(=O)NC3CCCCC3)cc2C1=O,inactive
7,C[C@@H]1CCCCO[C@@H](CN(C)CC2CCCCC2)[C@H](C)CN([C@@H](C)CO)C(=O)c2cc(NC(=O)Nc3ccc(F)cc3)ccc2O1,active
8,C[C@H](CO)N1C[C@H](C)[C@H](CN(C)C(=O)Nc2cccc(F)c2)OCc2ccccc2-c2ccccc2C1=O,inactive
9,O=C(c1ccc(Cl)cc1)n1c2ccccc2c2ccccc21,active
10,CCc1nc2ccc(C(=O)N3CCN(C(=O)c4ccco4)CC3)cn2c1N(C)C(=O)COc1ccccc1,inactive
11,C[C@H]1CCCCO[C@H](CN(C)C(=O)CCC(F)(F)F)[C@@H](C)CN([C@@H](C)CO)C(=O)c2cc(NS(=O)(=O)c3ccc(F)cc3)ccc2O1,inactive
12,C[C@H](CO)N1C[C@H](C)[C@@H](CN(C)CC2CC2)OCCCC[C@H](C)Oc2ccc(NC(=O)Nc3cccc4ccccc34)cc2C1=O,inactive
13,O=C(C[C@H]1CC[C@H]2[C@@H](COC[C@H](O)CN2C(=O)c2ccncc2)O1)NC1CCC1,inactive
14,Cc1noc(C)c1S(=O)(=O)Nc1ccc2c(c1)C(=O)N([C@@H](C)CO)C[C@@H](C)[C@@H](CN(C)S(=O)(=O)c1ccccc1)O2,inactive
15,C[C@@H]1CN([C@@H](C)CO)C(=O)c2cccc(NS(C)(=O)=O)c2O[C@H]1CN(C)S(=O)(=O)c1cn(C)cn1,inactive
16,C[C@@H]1CN([C@@H](C)CO)C(=O)c2cc(NC(=O)Nc3ccc(C(F)(F)F)cc3)ccc2O[C@@H]1CN(C)CC1CCCCC1,active
17,COc1ccc(CN(C)C[C@@H]2Oc3c(NC(=O)CCCCCC(=O)Nc4ccccc4N)cccc3C(=O)N([C@H](C)CO)C[C@H]2C)cc1,inactive
18,CN(C)CCOC(c1ccccc1)c1ccccc1.Cl,inactive
19,C[C@@H]1CN([C@@H](C)CO)S(=O)(=O)c2ccc(C#CCN(C)C)cc2O[C@H]1CN(C)S(=O)(=O)c1cccc(F)c1,inactive
20,C[C@@H]1CN([C@H](C)CO)C(=O)Cc2cc(NC(=O)Nc3cccc4ccccc34)ccc2O[C@@H]1CN(C)S(=O)(=O)c1ccc(Cl)cc1,inactive
21,CCOc1ccc([C@@H](C)N)cc1OCC,inactive
22,Nc1ncnc2[nH]cnc12,inactive
23,Cl.OC(c1cc(C(F)(F)F)nc2c(C(F)(F)F)cccc12)C1CCCCN1 (stereo not given),active

row,SMILES,cytotoxicity call
1,O=C(C[C@@H]1CC=CCC[C@@H](Cc2ccc(F)cc2)C(=O)OC[C@@H](Cc2c[nH]c3ccccc23)NC1=O)N[C@H](CO)Cc1ccccc1,active
2,C[C@H]1CN([C@@H](C)CO)C(=O)c2cc(NS(=O)(=O)c3ccccc3)ccc2O[C@H]1CN(C)Cc1ccc(Oc2ccccc2)cc1,inactive
3,C[C@@H]1CN([C@H](C)CO)C(=O)c2cc(NS(C)(=O)=O)ccc2O[C@H]1CN(C)C(=O)Nc1ccc(C(F)(F)F)cc1,inactive
4,C[C@H](CO)N1C[C@H](C)[C@@H](CN(C)S(C)(=O)=O)Oc2ccc(NC(=O)NC3CCCCC3)cc2CC1=O,inactive
5,C[C@H]1CN([C@@H](C)CO)C(=O)c2cc(NC(=O)Cn3cnnn3)ccc2O[C@@H]1CN(C)S(=O)(=O)c1ccccc1,inactive
6,C[C@@H]1CN([C@@H](C)CO)C(=O)CCCn2cc(nn2)CO[C@H]1CN(C)S(=O)(=O)c1ccc2c(c1)OCCCO2,inactive
7,COc1ccc(CN(C)C[C@@H]2Oc3ccc(NC(=O)Nc4ccc(C(F)(F)F)cc4)cc3CC(=O)N([C@H](C)CO)C[C@H]2C)cc1,inactive
8,COc1ccc(CN(C)C[C@@H]2Oc3c(NC(=O)c4ccc(-c5nccs5)cc4)cccc3C(=O)N([C@@H](C)CO)C[C@H]2C)cc1,active
9,COc1ccc(NC(=O)Nc2ccc3c(c2)C(=O)N([C@@H](C)CO)C[C@H](C)[C@H](CN(C)Cc2ccc4c(c2)OCO4)OCCCC[C@H](C)O3)cc1,inactive
10,C[C@@H]1CCCCO[C@@H](CN(C)S(=O)(=O)c2ccc(Cl)cc2)[C@@H](C)CN([C@H](C)CO)C(=O)c2cc(NS(=O)(=O)c3ccccc3)ccc2O1,inactive
11,Cc1ccc(S(=O)(=O)Nc2ccc3c(c2)C(=O)N([C@@H](C)CO)C[C@H](C)[C@@H](CN(C)C(=O)Cc2ccccc2)OCCCC[C@@H](C)O3)cc1,active
12,COc1ccc(NC(=O)N(C)C[C@H]2OCCCC[C@H](C)Oc3ccc(NC(=O)NC(C)C)cc3C(=O)N([C@@H](C)CO)C[C@@H]2C)cc1,inactive
13,C=CCOC(=O)O[C@H]1[C@@H](OC)O[C@H](COC(=O)NCCCCCC(=O)NO)[C@H]2OC(=O)[C@@H](Cc3cccc(Br)c3)C/C=C/C[C@H](Cc3ccccc3)C(=O)O[C@H]12,inactive
14,COCCNC(=O)C[C@H]1CC[C@H]2[C@@H](COC[C@H](O)CN2C(=O)Nc2ccc3c(c2)OCO3)O1,inactive
15,C[C@@H]1CN([C@H](C)CO)C(=O)Cc2cc(NC(=O)Cc3cn(C)c4ccccc34)ccc2O[C@@H]1CN(C)Cc1ccc(Oc2ccccc2)cc1,active
16,C[C@@H]1CCCCO[C@H](CN(C)C(=O)Nc2ccc(C(F)(F)F)cc2)[C@H](C)CN([C@@H](C)CO)C(=O)c2cc(NC(=O)Nc3cccc4ccccc34)ccc2O1,inactive
17,C[C@@H]1CN([C@H](C)CO)C(=O)Cc2cc(NC(=O)Nc3cccc4ccccc34)ccc2O[C@@H]1CN(C)Cc1ccncc1,active
18,CO[C@H]1CN(C)C(=O)c2cc(NS(C)(=O)=O)ccc2OC[C@H](C)N(C(=O)C2CCOCC2)C[C@@H]1C,inactive
19,Cc1ccc2c(Cl)cc(Cl)c(O)c2n1,inactive
20,Cc1ccc(S(=O)(=O)Nc2ccc3c(c2)C(=O)N([C@@H](C)CO)C[C@H](C)[C@@H](CN(C)S(C)(=O)=O)O3)cc1,inactive
21,C[C@@H]1CCCCO[C@@H](CN(C)C(=O)c2ccncc2)[C@H](C)CN([C@@H](C)CO)C(=O)c2cc(NC(=O)C3CCCCC3)ccc2O1,inactive
22,Cc1ccc(S(=O)(=O)Nc2ccc3c(c2)CC(=O)N([C@H](C)CO)C[C@@H](C)[C@H](CN(C)Cc2ccc(-c4ccccc4)cc2)O3)cc1,active
23,Oc1ccc(Cl)c2c1CCC2,inactive

row,SMILES,cytotoxicity call
1,Cc1noc(C)c1NC(=O)Nc1ccc2c(c1)C(=O)N([C@H](C)CO)C[C@H](C)[C@H](CN(C)C(=O)Cc1ccccc1)OCCCC[C@H](C)O2,inactive
2,COc1ccc(CN(C)C[C@@H]2OCCCC[C@H](C)Oc3ccc(NC(=O)NC4CCCCC4)cc3C(=O)N([C@@H](C)CO)C[C@@H]2C)cc1,active
3,OC[C@H]1O[C@@H](n2cnc3c(N[C@@H]4CCOC4)ncnc32)[C@H](O)[C@@H]1O,inactive
4,C[C@@H]1CN([C@@H](C)CO)C(=O)c2cccc(NC(=O)C3CCCCC3)c2O[C@@H]1CN(C)C(=O)Nc1ccc(C(F)(F)F)cc1,inactive
5,C=CCOC(=O)N(C)C[C@@H]1OCCCC[C@H](C)Oc2ccc(NC(=O)Nc3ccccc3)cc2C(=O)N([C@H](C)COC(=O)c2ccccc2)C[C@H]1C,inactive
6,C=CCC[C@H](Cc1ccc(F)cc1)C(=O)O[C@@H](CNC(=O)[C@@H](CC=C)CC(=O)N[C@H](CO)Cc1ccccc1)c1ccccc1,inactive
7,C[C@@H]1CN([C@@H](C)CO)C(=O)c2cc(NC(=O)Cc3cn(C)c4ccccc34)ccc2O[C@H]1CN(C)Cc1ccc(-c2ccccc2)cc1,inactive
8,C[C@H]1CN([C@@H](C)CO)C(=O)Cc2cc(NC(=O)c3ccncc3)ccc2O[C@@H]1CN(C)S(C)(=O)=O,inactive
9,O=C(/C=C/c1cccc(-c2cn(CC[C@@H]3OC(=O)[C@H](Cc4ccccc4)N4CC5=CC(=O)[C@H](C6CC6)[C@H]5[C@H]34)nn2)c1)NO,inactive
10,COc1ccc(S(=O)(=O)N(C)C[C@H]2OCCCC[C@H](C)Oc3ccc(NC(=O)C4CCCCC4)cc3C(=O)N([C@@H](C)CO)C[C@@H]2C)cc1,inactive
11,CN1CCN(C(=O)C[C@@H]2CC[C@H]3[C@H](COc4ccc(NC(=O)C5CCOCC5)cc4C(=O)N3C)O2)CC1,inactive
12,C[C@H]1CN([C@@H](C)CO)C(=O)Cc2cc(NC(=O)Nc3cccc4ccccc34)ccc2O[C@@H]1CN(C)S(=O)(=O)c1ccc(Cl)cc1,inactive
13,C[C@@H]1CN([C@H](C)CO)C(=O)c2cccc(NC(=O)c3ccc(-c4nccs4)cc3)c2O[C@H]1CN(C)Cc1ccc(C(=O)Nc2ccccc2N)cc1,inactive
14,COc1ccc(S(=O)(=O)Nc2ccc3c(c2)CC(=O)N([C@@H](C)CO)C[C@H](C)[C@@H](CN(C)C(=O)Nc2c(C)noc2C)O3)cc1,inactive
15,COc1ccc(CN(C)C[C@@H]2Oc3ccc(NC(=O)Nc4ccc(C(F)(F)F)cc4)cc3C(=O)N([C@H](C)CO)C[C@H]2C)cc1,active
16,CC(=O)N1CCC(C(=O)O)CC1,inactive
17,COc1ccc(NC(=O)Nc2ccc3c(c2)C(=O)N([C@H](C)CO)C[C@H](C)[C@@H](CN(C)Cc2ccc(-c4ccccc4)cc2)O3)cc1,inactive
18,Cc1noc(C)c1NC(=O)N[C@H]1C=C[C@H](CC(=O)N2CCN(C)CC2)O[C@H]1CO,inactive
19,Cc1noc(C)c1NC(=O)Nc1cccc2c1O[C@@H](CN(C)S(=O)(=O)c1ccccc1)[C@H](C)CN([C@H](C)CO)C2=O,inactive
20,COc1ccccc1CNC(=O)C[C@H]1C[C@@H]2c3cc(NS(=O)(=O)c4ccc(F)cc4)ccc3O[C@@H]2[C@H](CO)O1,inactive
21,COc1cccc2c1C(=O)c1c(O)c3c(c(O)c1C2=O)C[C@@](O)(C(C)=O)C[C@@H]3O[C@H]1C[C@H](N)[C@H](O)[C@H](C)O1,active
22,C=CCN(Cc1ccccc1)C(=O)[C@@H]1N(c2c(Cl)cccc2CO)C(=O)[C@@H]2[C@H](C(=O)O)[C@@H]3C=C[C@@]21O3,inactive
23,Cc1noc(C)c1S(=O)(=O)N(C)C[C@@H]1Oc2ccc(NS(=O)(=O)c3cn(C)cn3)cc2CC(=O)N([C@@H](C)CO)C[C@H]1C,inactive

# — the antibiotic and cytotoxicity screens of Wong et al. (2023)
